TDP43 rescue: qHTS of TDP-43 Inhibitors. AID 652104, 2013. actives 1.8% (n = 410,000). Potency, µM (top dose mostly 46.1 µM), actives largely listed as activators. TDP-43 expressing yeast growth rescue, BacTiter-Glo, 24 h; further: nearly all actives have a fitted effect of over 50% in size
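Galactose-induced TDP-43 yeast, OD600=0.02, compound pinned; 24 hr, 30 deg C; BacTiter-Glo luminescence for growth. Inhibitors of TDP-43 toxicity read as activators.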
Abeta rescue: qHTS for compounds that reverse cellular toxicity of Amyloid beta (A-beta) peptide in yeast: Primary Screen | yeast expressing A-beta42, growth rescue, OD600, 48 h; response scale: 0% DMSO, 100% iron-clioquinol control | Potency, µM (series often up to 46.1 µM), hits mostly activators | actives 0.063% (n = 410,000); further: nearly all actives have a fitted effect of over 55% in size
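Growth rescue measured by 600 nm absorbance after 48 h yeast culture at 30 C with compound. Values normalized between DMSO and an equimolar ferric chloride plus clioquinol control.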
Mito fusion act: qHTS Assay for Small Molecule Inhibitors of Mitochondrial Division or Activators of Mitochondrial Fusion | S. cerevisiae fusion-defective mutant growth rescue, CellTiterGlo 48 h | Potency, µM (top dose mostly 46.1 µM), usual class: activators | actives 0.23% (n = 320,000) | AID 485298, 2010; further: nearly all actives have a fitted effect of over 45% in size
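Yeast fusion mutant, YPEG (non-fermentable carbon), compound, 48 h at 37C non-permissive; CellTiterGlo added, 10 min RT, luminescence read. Rescued growth = division inhibition.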
FUS yeast rescue: qHTS for Suppressors of FUS Proteinopathy: Primary screen using FUS-linked yeast assay | actives 0.24% (n = 390,000) | Potency, µM (top dose mostly 76.6 µM), most hits filed as activators | S. cerevisiae FUS-expressing, growth rescue, OD600, 24 h; further: nearly all actives have a fitted effect of over 55% in size
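Read-out: OD at 600 nm after 24hr at 30C, reporting rescue of FUS-induced yeast toxicity. Cells at OD 0.005 in galactose (2%) minimal medium; compounds tested in a dilution series; CP55940 titration from 92uM final as control.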
aSyn yeast inh: qHTS of alpha-syn Inhibitors; Potency, µM (highest dose often 46.1 µM), hits mostly activators; actives 0.14% (n = 370,000); Yeast expressing alpha-synuclein, growth rescue, BacTiter-Glo, 24 h; further: nearly all actives have a fitted effect of over 65% in size
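Rescue of yeast growth: cells expressing toxic alpha-synuclein, induced in galactose at OD600 0.02, incubated with compound 24 h at 30 C. ATP luminescence quantified growth; inhibitors of toxicity appear as activators.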
Large screens that a line does not name were inactive; ! = not confirmed by another sample. Shown are actives, neighbours in structure and some others; about 2.2% of the full set was active somewhere. The call rests on the fitted dose curve; in most records, active means well fitted curve in the direction sought with a large enough effect; inconclusive means small, poorly fitted or top-dose-only effect, or another doubt; inactive means no such curve, though single readings can be large; an effect the other way counts as inactive or inconclusive.

Cc1cc(C)c(NC(=O)CSc2ncc3c(n2)-c2cc(Cl)ccc2N(C)S3(=O)=O)c(C)c1	none (no result: Mito fusion act, aSyn yeast inh)
Cc1cccc2sc(NC(=O)CN(C)S(=O)(=O)c3ccc(Br)s3)nc12	TDP43 rescue inconclusive
CCOC(=O)C1=C(C)NC(C)=C(C(=O)OCC)C1c1cccc([N+](=O)[O-])c1	TDP43 rescue 25µM (no result: Mito fusion act)
Oc1cccc2c(NC(=S)Nc3ccc(SC(F)F)cc3)cccc12	TDP43 rescue 11µM
O=C(c1c[nH]c(C(=O)C(Cl)(Cl)Cl)c1)c1ccc(F)cc1F	none
CCN(C(=O)C(NS(=O)(=O)c1ccc(Br)s1)c1ccccc1)c1ccc(C)c(C)c1 (stereo not drawn)	none (no result: Mito fusion act, aSyn yeast inh)
O=c1oc2ccccc2cc1-c1csc(Nc2nc3c(F)cccc3s2)n1	none (no result: FUS yeast rescue)
COc1cc(SC)ccc1C(=O)Nc1ccc(S(=O)(=O)Nc2nccc(C)n2)cc1	none (no result: aSyn yeast inh)
CCOc1ccc(CCN2C(=S)N([C@@H](Cc3ccc(O)cc3)CN3CCC[C@@H]3CN3C(=S)NC[C@@H]3Cc3ccccc3)C[C@@H]2Cc2ccccc2)cc1	FUS yeast rescue inconclusive (no result: Mito fusion act)
COc1ccccc1Cc1c(C2CCCCC2)nc2ccc(Br)cn12	TDP43 rescue 12.6µM (no result: Mito fusion act)
COc1ccc(OC)c(CCNC(=O)Cn2ccc3cc(S(=O)(=O)N4CCCCC4)ccc32)c1	FUS yeast rescue 35.5µM (no result: Mito fusion act, aSyn yeast inh)
COc1ccc(-c2cc(C(=O)Oc3ccccc3)c3cc(C)ccc3n2)cc1	none (no result: Mito fusion act, aSyn yeast inh)
COCCCNC(=O)/C=C/c1ccc(Cl)cc1Cl	TDP43 rescue 14.1µM
COc1ccc(-c2csc(N3CCSCC3)n2)cc1	none
COc1ccc2c(c1)c1c(c(=O)n(-c3ccc(F)c(Cl)c3)c(=O)n1CC(N)=O)n2C	TDP43 rescue inconclusive (no result: Mito fusion act, aSyn yeast inh)
N#Cc1ccccc1COC(=O)CCC(=O)c1cccs1	none
CCOC(=O)C1=NN(C(=O)c2ccc(C)cc2)C(O)(c2ccc(Cl)cc2)C1 (stereo not drawn)	TDP43 rescue 13µM, FUS yeast rescue inconclusive, aSyn yeast inh inconclusive
O=C(Nc1nc2cc3c(cc2s1)OCCO3)C1CCCCC1	TDP43 rescue 25µM, Mito fusion act inconclusive
CC1CC(C)CN(C(=O)C(NS(=O)(=O)c2ccc(Br)s2)c2ccccc2)C1 (stereo not drawn)	TDP43 rescue 14.1µM, Mito fusion act inconclusive
Cc1nc(Cl)sc1C(=O)Nc1cc(F)cc(F)c1	TDP43 rescue 11µM
COCCNC(=S)N/N=C/c1c2ccccc2cc2ccccc12	TDP43 rescue inconclusive, Abeta rescue inconclusive
Cc1ccc(C(=O)Nn2c(C)nc3ccccc3c2=O)cc1C	TDP43 rescue 11.2µM
CCCCc1nn2c(=O)cc(COC(=O)c3ccccc3NC(=O)C3CCCCC3)nc2s1	none (no result: Mito fusion act, aSyn yeast inh)
Cc1cc(C)cc(Cn2ncc(Cl)c(Cl)c2=O)c1	TDP43 rescue 17.8µM (no result: FUS yeast rescue)
O=C(CN1CCN(c2nc(-c3ccccc3)cs2)CC1)Nc1ccc(Cl)cc1	none (no result: TDP43 rescue, Abeta rescue, Mito fusion act, aSyn yeast inh)
Nc1c(C(=O)N/N=C/c2ccc(Cl)cc2)cnn1-c1ccccc1	FUS yeast rescue inconclusive
N/C(=N\OC(=O)c1ccc2ccccc2c1)c1cccc([N+](=O)[O-])c1	TDP43 rescue 22µM
O=C1N[C@@H](Cc2ccccc2)COC(=O)[C@H](Cc2ccc(F)cc2)CC/C=C/C[C@@H]1CC(=O)N(CCO)Cc1ccccc1	FUS yeast rescue inconclusive (no result: Mito fusion act)
CCc1cccc(NC(=O)C2CCN(S(=O)(=O)c3cccc(-c4noc(C)n4)c3)CC2)c1	FUS yeast rescue inconclusive (no result: Mito fusion act, aSyn yeast inh)
COc1ccccc1Cc1c(-c2ccc(C)cc2)nc2ccc(Br)cn12	none (no result: Mito fusion act)
CC(C)c1ccc2nc(NC(=O)C3CC3)sc2c1	TDP43 rescue 22µM
Nc1nc(SCc2ccc(Cl)cc2)ns1	TDP43 rescue 15.8µM, Abeta rescue inconclusive
O=C(OCCF)N1CCN(/[N+]([O-])=N/Oc2ccc([N+](=O)[O-])cc2[N+](=O)[O-])CC1	none (no result: TDP43 rescue, Abeta rescue, Mito fusion act, FUS yeast rescue)
Cc1cccc2sc(NC(=O)Cn3cccc3)nc12	Abeta rescue 11µM
COc1cccc(C(=O)N2CCC(c3nc4ccccc4s3)CC2)c1	none (no result: Mito fusion act, aSyn yeast inh)
O=C(N[C@@H]1C/C=C\C[C@H](CC(=O)N(CCO)Cc2ccccc2)C(=O)N[C@@H](Cc2ccccc2)COC1=O)OCC1c2ccccc2-c2ccccc21	FUS yeast rescue 32µM (no result: Mito fusion act)
COc1ccc(-c2cc(=O)oc3c4c(ccc23)OCN(Cc2cccc(OC)c2)C4)cc1	none (no result: Mito fusion act, aSyn yeast inh)
Cc1ccccc1-c1cc(-c2ccccc2O)n[nH]1	TDP43 rescue 11µM
O=C(C1CCCCC1)N1C[C@@H](n2cc(-c3ccc(F)cc3)nn2)[C@H](O)C[C@@H]1c1ccc(Cl)cc1	TDP43 rescue 22.4µM (no result: Mito fusion act)
